Reference: PubChem BioAssay AID2315 (National Center for Advancing Translational Sciences (NCATS), 2010)
The campaign covered roughly 290,000 compounds. About 27,000 (9.3%) were called active. The full list was thinned out, with actives kept by preference. A number with no mark means an inactive call. Rule as the data show it: active = inhibition mostly above about 28% (no sharp cut-off); inactive = mostly below about 43%.

Assay: A qHTS for Small Molecule Inhibitors of Shiga Toxin; also: 0% is about no effect
Conditions: Vero cells, Shiga toxin protein synthesis inhibition reporter; at 38.7 µM, hits give high values
With `CN(Cc1ccccn1)Cc1nc(-c2ccc(Cl)cc2)no1` the inhibition was 31.7%.
For `Cc1ccccc1C(=O)N1CCN(c2ccc(NC(=O)c3cccs3)cc2)CC1`, the inhibition was -18.3%.
With `O=C(Nc1cccc(Br)c1)c1ccc2snnc2c1` the inhibition was 64% (active).
Compound `CCc1ccc(OCC(O)CN2CCN(CCO)CC2)cc1` (stereo not drawn) has an inhibition of -8.28%.
In the case of `Cc1ccc(C(=O)Nc2nc(N)n(-c3ccccc3)n2)cc1`, the inhibition is reported as 38.4% (active).
For `O=C(Nc1ccc(N2CCOCC2)cc1)c1ccc(-c2ccccc2[N+](=O)[O-])o1`, the inhibition was 46.4% (active).
`O=C(Nc1cccc(F)c1)NC1CCCc2ccccc21` (stereo not drawn) showed an inhibition of -2.03%.
`O=C1CN(Cc2ccccc2)S(=O)(=O)c2ccccc21` showed an inhibition of -2.75%.
`COc1ccccc1NC(=O)C1CCCN1S(=O)(=O)c1ccc(Cl)cc1` (stereo not drawn) showed an inhibition of 23.6%.
With `Cc1cccc(OCC(=O)NC2CC(C)(C)NC(C)(C)C2)c1` the inhibition was 1.98%.
For `O=C1c2ccccc2C(=O)c2c1cccc2N1CCN(CCO)CC1`, the inhibition was 75.3% (active).
With `COc1ccccc1N1CCN(c2ccc([N+](=O)[O-])nc2)CC1` the inhibition was 34.5%.
In the case of `CSc1ncccc1C(=O)OCC(=O)N1CCOCC1`, the inhibition is reported as -2.04%.
`COc1ccc(CNC(=O)C2CC(c3ccc(C(F)(F)F)cc3)=NO2)cc1` (stereo not drawn) gave an inhibition of -4.35%.
With `O=C(CNC(=O)c1cc2c(s1)CCC2)Nc1ccccc1Br` the inhibition was 61.2% (active).
In the case of `O=C(NCCCn1ccnc1)C(=O)c1cn(CC(=O)N2CCCCCC2)c2ccccc12`, the inhibition is reported as -6.62%.
Compound `O=C(CN1CCSCC1)N/N=C/c1ccc(Cl)cc1` has an inhibition of 29.2%.
In the case of `Cc1ccc(-c2nnc(CN3CCN(C)CC3)o2)cc1`, the inhibition is reported as 21.4%.
`O=C(Nc1cccn(Cc2ccccc2Cl)c1=O)NC1CCCCC1` showed an inhibition of 33%.
Compound `CC1=C(C(=O)OCC2CCCCC2)C(c2ccc(F)cc2)NC(=O)N1` (stereo not drawn) has an inhibition of -7.87%.
Compound `COc1ccc(-n2cnnc2SCC(=O)Nc2cccc(S(N)(=O)=O)c2)cc1` has an inhibition of -21.7%.
Work on `COCCCNC(=O)COc1cc(C)c(Cl)c(C)c1` yielded an inhibition of -11.4%.
Compound `CCOC(=O)C1CCCN(S(=O)(=O)c2ccc3c(c2)C(C)(C)C(=O)N3C)C1` (stereo not drawn) has an inhibition of -10.9%.
In the case of `COC(=O)/C=C/C(=O)NCc1ccco1`, the inhibition is reported as 18.7%.
With `Cc1cc(CN(C)C(=O)c2cc(COc3ccc(C)c(C)c3)on2)n[nH]1` the inhibition was 59.9% (active).
For `Cc1cc(C)nc(NS(=O)(=O)c2ccc(N3C(=O)C4CCCCC4C3=O)cc2)n1` (stereo not drawn), the inhibition was -4.6%.
In the case of `Cc1cc(OC(=O)c2ccc(OC(C)C)cc2)c([N+](=O)[O-])c(=O)[nH]1`, the inhibition is reported as 13%.
Compound `Cc1[nH]n(-c2ccc([N+](=O)[O-])cc2)c(=O)c1C=NCCN1CCN(C(=O)c2ccccc2F)CC1` has an inhibition of -12.7%.
`Cc1ccccc1N1CCN(S(=O)(=O)c2ccc3ccccc3c2)CC1` gave an inhibition of -3.59%.
`COc1ccc(-c2ccc(C3C4C=CCCC4(C)C(=O)N3Cc3ccccc3)c(F)c2)cc1OC` (stereo not drawn) gave an inhibition of -1.56%.
Work on `CNC(=O)N1c2ccccc2C=Cc2ccccc21` yielded an inhibition of -6.09%.
For `COc1ccccc1N1CC(C(=O)Nc2nnc(SCC(=O)NC(C)C)s2)CC1=O` (stereo not drawn), the inhibition was 4.29%.
Work on `COC(=O)c1ccc(NC(=O)CSc2nnc(C3CC3)n2C)cc1` yielded an inhibition of 17.5%.
For `N[C@@H](Cc1ccccc1)C(=O)N1CCC(C(=O)NCC(=O)Nc2ccc(F)cc2)CC1`, the inhibition was 9.91%.
With `C=CCOc1ccc(/C=C/C(=O)OCC(=O)NC2CCCCCC2)cc1` the inhibition was 1.6%.
With `O=C(NC1CCCC1)C(c1ccco1)N(C(=O)c1csnn1)c1ccccc1` (stereo not drawn) the inhibition was -6.47%.
Compound `CN(C)c1nc(-c2cccnc2)nc(-c2ccc(Cl)cc2)c1C#N` has an inhibition of -6.6%.
With `CCOC(=O)C1(CCOc2ccccc2)CCN(C(=O)c2cncs2)CC1` the inhibition was -4.69%.
In the case of `c1ccc(-n2nc3ccccc3n2)cc1`, the inhibition is reported as 25.4% (active).
`Cc1ccc(C(=O)COc2cccc(NC(=O)c3ccco3)c2)cc1` showed an inhibition of 14.8%.
In the case of `CCN(CC)C(=O)CSc1nc2ccccc2o1`, the inhibition is reported as 67.4% (active).
In the case of `O=C(NCC1CCCO1)/C(=C/c1ccc(Cl)cc1)NC(=O)c1ccccc1` (stereo not drawn), the inhibition is reported as -1.77%.
In the case of `COc1ccc(C(=O)N2CCCN(C)CC2)c(OC)c1`, the inhibition is reported as -2.8%.
Compound `O=C1CCC([N+](=O)[O-])C(c2ccccc2Br)N1` (stereo not drawn) has an inhibition of 4.29%.
In the case of `CSc1cccc(NC(=O)C2CCCN2S(=O)(=O)c2ccc3c(c2)CCC(=O)N3)c1` (stereo not drawn), the inhibition is reported as 25.9% (active).
In the case of `CC(CO)NCC12CC3CC(CC(C3)C1)C2` (stereo not drawn), the inhibition is reported as 2.32%.
In the case of `CC(=O)c1c(Nc2ccccc2)sc(C(=O)c2ccccc2)c1C`, the inhibition is reported as -8.12%.
In the case of `CSc1ccccc1OCc1cc(C(=O)N(C)CCc2c(C)n[nH]c2C)no1`, the inhibition is reported as -3.19%.
